# In PubChem BioAssay (EPA / NIEHS):
# Records with an inconclusive call do not appear. Activity calls are given as the source filed them. How the source made its calls: active means hit-call score of the fitted dose curve at least 0.9, where 1 is the maximum; inconclusive means response in the unintended direction; inactive means score below 0.9.
# Assay: ACEA_ER_80hr: ACEA Biosciences xCELLigence Real-Time Cell Analysis on Estrogen Receptor Agonism for Proliferation (AID 2282667)
# Conditions: T47D proliferation, impedance (xCELLigence), 80 h
# Method in brief: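 Estrogen-driven proliferation is captured as electrode impedance in T47D cells 80 h after compound addition. Test articles ran at 8 concentrations, 1:4 dilutions from 100 uM final, in two replicate plates.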
Compound,outcome,AC50
O=C(O)c1ccc(C(=O)O)c(C(=O)O)c1,inactive,–
CC(=O)CC(=O)N(C)C,inactive,–
CC(C)(O)CCc1ccccc1,inactive,–
CCCCCC1C(=O)CCC1CC(=O)OC (configuration not stated),–,50000 nM (active)
CC1COC(=O)O1 (configuration not stated),inactive,–
CC1=CCC(C(C)C)=CC1,inactive,–
C1COCO1,inactive,–
CCCCOCCOCCOCCO,inactive,–
CC/C=C\CCOC(=O)C(C)C,inactive,–
CCCCCCCCCC(=O)OCC,inactive,–
CCC(C)(CCCC(C)C)OC(C)=O (configuration not stated),inactive,–
OC[C@@H](O)[C@H](O)[C@@H](O)[C@@H](O)CO,inactive,–
C=C(C)CCCC(C)CCO (configuration not stated),inactive,–
CC1=CC(=O)[C@H]2C[C@@H]1C2(C)C,inactive,–
CCC(C)COC(=O)CC(C)C (configuration not stated),inactive,–
CC(=O)c1ccc(C)cc1,inactive,–
C[N+](C)(C)CCO,inactive,–
O=C1CCC(=O)N1,inactive,–
CCCCCCCCOC(C)=O,inactive,–

Compound,outcome,AC50
CCCCCCCCCCCCS,inactive,–
NC(=O)NC(N)=O,inactive,–
CCc1cccc(O)c1,inactive,–
CCC(C)(C)c1cc(O)c(C(C)(C)CC)cc1O,inactive,–
O=C1OC2(c3ccc(O)cc3Oc3cc(O)ccc32)c2ccccc21,inactive,–
NC(=O)c1cnccn1,inactive,–
C=C(C)C(N)=O,inactive,–
NC(=O)c1c(Cl)cccc1Cl,–,168 nM (active)
CC1=CCC(C(C)(C)O)CC1 (configuration not stated),inactive,–
CCC(C)(C)C1CCC(OC)CC1 (configuration not stated),inactive,–
CCCc1ccc(O)cc1,–,50000 nM (active)
O=S(=O)(O)c1cc(S(=O)(=O)O)c2c(N=Nc3ccccc3)c(O)ccc2c1,inactive,–
C=C1CC[C@H]2O[C@]2(C)CC[C@@H]2[C@@H]1CC2(C)C,inactive,–
N#CCCNCCC#N,–,274 nM (active)
CC(C)(C)c1ccc(S)cc1,inactive,–
C=C(C)C(=O)OCCC(C)OC(=O)C(=C)C (configuration not stated),inactive,–
c1ccc(-c2nn[nH]n2)cc1,–,26.1 nM (active)
Cc1cccc(C)c1,inactive,–
